Screening data as filed in PubChem.
Dicer inh: human Dicer pre-microRNA cleavage inhibition | z-score at 25 µM | 47,000 tested, 6% active | Q9UPY3 | cat-ELCCA pre-miR-21 Dicer processing, chemiluminescence; active compounds read high; in the data active = z-score above about 3, passing the limit was not always enough;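 also: plate controls were vehicle for no effect and no enzyme for full effect; higher signal means more uncleaved substrate so more Dicer inhibition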
Numbers without * were called inactive. The full list was thinned out, with hits kept by preference.

SMILES	Dicer inh
Cc1ccc(C2C=C(c3ccccc3)Nc3nc(NS(=O)(=O)c4ccc(C)cc4)nn32)cc1 (stereo not drawn)	4*
COC(=O)c1scc(Br)c1OC(=O)c1ccc(Cl)cc1Cl	-0.74
O=C(c1ccc2ccccc2n1)N1CCc2ccccc2C1	-0.29
O=C(Nc1ccccc1)c1cc2ccc3ccccc3c2s1	3.5*
COc1ccc(C2C/C(=N/O)C(C)C(c3ccc(OC)cc3)N2)cc1 (stereo not drawn)	1.4
CCOC(=O)C1CCN(/C=C(\C#N)S(=O)(=O)c2ccc(Cl)cc2)CC1	1.8
O=C1C(=O)N2C(=C1C(=O)N1CCOCC1)c1ccccc1CC21CCCC1	-1.1
Cc1cc(S(=O)(=O)Cc2c(F)cccc2Cl)c(Cl)cc1Cl	0.58
COC(=O)C1=NOC2C(=O)N(c3ccc(F)cc3)C(=O)C12 (stereo not drawn)	1.5
Cc1onc(-c2ccccc2Cl)c1NC(=O)Nc1ccc(F)cc1	1.2
C#CCOc1nc2c(c(=O)n(C)c(=O)n2C)n1Cc1ccccc1	0.67
Cc1cccc(C2Nc3cccc4cccc(c34)N2)c1	3.6*
O=C(O)c1ccc(Br)s1	-0.34
Cc1[nH]n(-c2ccccc2)c(=O)c1C(c1ccccn1)c1c(C)[nH]n(-c2ccccc2)c1=O	-4.6
O=c1oc2cc(S(=O)(=O)N3CCCC3)ccc2c2ccc(S(=O)(=O)N3CCCC3)cc12	3.5*
Cc1ccc2c(c1)C(=O)OC(C(=O)Nc1nccs1)C2 (stereo not drawn)	-2.7
Cc1c2cnn(C)c(=O)c2c(C)n1-c1ccccc1	0.57
COc1cc(C2Nc3ccc4ncccc4c3C3=C2C(=O)CC(c2ccccc2)C3)ccc1OC(C)=O (stereo not drawn)	0.01
O=[N+]([O-])c1ccc(S(=O)(=O)c2ccccc2)cc1OS(=O)(=O)c1cc(Cl)cc(Cl)c1	0.67
O=C(Cn1nnc(-c2cc(Cl)cc(Cl)c2)n1)c1ccc(Cl)cc1	1.8
CC(C)C1C(=O)CC(c2ccccc2)NC1c1ccccc1 (stereo not drawn)	0.45
O=C(Nc1cc(C(F)(F)F)ccc1Cl)C(Cl)Cl	5*
Cc1ccc(Cl)c(Nc2ccccc2C(=O)O)c1Cl	-0.38
C=CCNc1nc(-c2ccc(O)c(OC)c2)cs1	-0.25
CCOC(=O)c1c(C)csc1NC(=O)c1ccc(C(C)(C)C)cc1	0.92
SMILES	Dicer inh
Cc1cccc(-c2nc(N)nc(N)n2)c1	-0.46
O=C(Nc1cccc(Cl)c1)NC1Cc2ccccc2C1	-2.5
O=S(=O)(c1ccc(F)cc1)N1C=CC(C(F)(F)F)=NCC1	-0.77
Oc1ccccc1C1=NN2C(C1)c1cc(Br)ccc1OC2c1ccsc1 (stereo not drawn)	4.2*
CCOC(=O)/C(C#N)=C/Nc1nc2ccc(C(=O)OCC)cc2s1	1.3
CC(=O)Oc1ccc2occ(C(=O)c3ccc(Cl)cc3)c2c1	5.8
CC(C(=O)NNC(=S)NCC1CC1)n1nnc(N2CCOCC2)n1 (stereo not drawn)	3.9*
Cc1sc2nc(C)n(/N=C/c3cccnc3)c(=O)c2c1C	0.1
Cc1ccc(C(=O)CC(=O)c2ccc(C)cc2O)cc1	3.6*
CN(C)/C=N/c1nnc(C(C)(C)C)s1	-0.86
C/C(=N\NC(=O)N/N=C(\C)c1ccc([N+](=O)[O-])cc1)c1ccc([N+](=O)[O-])cc1	-1.2
CCOC(=O)c1cnc(O/N=C/c2ccc(F)cc2)nc1C(F)(F)F	-0.18
O=C(O)/C=C/C(=O)Nc1ccc(C2CCCCC2)cc1	1.4
O=C(c1cnc2cc(-c3ccccc3)nn2c1)c1cc(F)ccc1O	-1.1
COc1ccc(/C=N/NS(=O)(=O)c2ccc(Cl)cc2)cc1OC	3.5*
NS(=O)(=O)c1ccc(NC(=O)CCC(=O)O)cc1	3.4*
Cc1ccc(N2C(=O)c3oc4ccccc4c(=O)c3C2c2ccccc2)nc1 (stereo not drawn)	0.17
CSc1ccc([N+](=O)[O-])cc1C(C)=O	-0.35
N#Cc1c(C(F)(F)F)cc(-c2ccccc2)nc1SCC(N)=O	0.19
CCCCCCSc1nnc2[nH]c(=O)cc(N)n12	3.8*
CCOC(=O)c1c(N)n(-c2cc(C)ccc2C)c2nc3ccccc3nc12	-3.1
C=C1SC(=Nc2cccc(Cl)c2C)N(C(=O)c2c(F)cccc2F)C12CCCCC2	-1.4
CCn1c2c(c(=O)[nH]c1=O)C(c1cccc(Cl)c1)C1=C(N2)c2ccccc2C1=O (stereo not drawn)	-0.43
N#C/C(=C\c1cc(Br)cs1)c1nc2ccccc2s1	-0.22
COc1cc(/C=N/NC(=O)c2ccccc2N)cc(OC)c1OC	3.3*
SMILES	Dicer inh
CCCN1C(=O)C(O)(CC(=O)c2ccco2)c2ccccc21 (stereo not drawn)	0.02
O=[N+]([O-])c1ccc(Oc2cncc(Cl)c2)c(-c2nnc(-c3ccc(Cl)cc3)o2)c1	0.09
CC1CCc2c(sc3nnn(CC(=O)Nc4ccc(Br)cc4)c(=O)c23)C1 (stereo not drawn)	-1.1
O=C1NC(Cc2ccccc2)C(=O)N1c1ccccc1 (stereo not drawn)	-0.22
C1=C(c2ccccc2)Nc2ncnn2C1c1cccs1 (stereo not drawn)	0.58
CCN(CC)c1ncnc2c1[nH]c1ccccc12	1.9
CCOC(=O)C(C#N)c1c([N+](=O)[O-])c(=O)n(-c2ccccc2)c2ccccc12 (stereo not drawn)	-1.6
